# Measured values: PubChem BioAssay (EPA / NIEHS)
# Values joined by “and” are separate entries in the source; they are usually repeats but may differ in a detail not shown here. Equal entries are not always repeated. Records with an inconclusive call do not appear. The source holds several records for some structures; these can differ, active in one and inactive in another. Active and inactive are the calls of the source. How the source made its calls: active means hit-call score of the fitted dose curve at least 0.9, where 1 is the maximum; inconclusive means response in the unintended direction; inactive means score below 0.9.
# Assays:
# [1] = target: Sodium channel protein type 1 subunit alpha (Rattus norvegicus) (UniProt P04774); test: NVS_IC_rNaCh_site2: NovaScreen (NVS) Ion Channel Assay for rat Sodium Channel, Site 2 (NaCh) (AID 2283322);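 further: hit means loss of radioligand binding signal relative to DMSO so AC50 marks displacement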
# Method in brief: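 Membranes: rat forebrain. Format: competitive radioligand displacement, filter separation, scintillation readout, 1 h exposure. Primary screen in duplicate at 25 uM; actives retested in concentration series.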
# [2] = target: human Serotonin, 5-Hydroxytryptamine Receptor 3 (5HT3), HTR3A (gene 3359) (UniProt P46098); test: NVS_LGIC_h5HT3: NovaScreen (NVS) Ligand-Gated Ion Channel Assay for human Serotonin, 5-Hydroxytryptamine Receptor 3 (5HT3) (AID 2283325)
# human Serotonin, 5-Hydroxytryptamine Receptor 3 (5HT3), HTR3A (gene 3359), sequence (P46098 whole entry, looked up): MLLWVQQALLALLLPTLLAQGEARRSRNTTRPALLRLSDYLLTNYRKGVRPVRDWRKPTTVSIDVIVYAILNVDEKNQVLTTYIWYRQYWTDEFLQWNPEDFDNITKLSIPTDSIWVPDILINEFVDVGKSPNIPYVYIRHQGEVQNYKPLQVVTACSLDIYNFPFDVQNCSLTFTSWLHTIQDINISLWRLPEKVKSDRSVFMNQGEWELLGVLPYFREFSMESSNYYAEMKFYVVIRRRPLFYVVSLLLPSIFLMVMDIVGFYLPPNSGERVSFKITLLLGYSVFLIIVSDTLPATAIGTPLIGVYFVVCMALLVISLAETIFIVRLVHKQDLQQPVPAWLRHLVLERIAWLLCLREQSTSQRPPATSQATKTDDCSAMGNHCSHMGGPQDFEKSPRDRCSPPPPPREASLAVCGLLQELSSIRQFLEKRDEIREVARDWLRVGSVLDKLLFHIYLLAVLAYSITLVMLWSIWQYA
# Method in brief: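 Radioligand displacement binding to human 5-HT3 from HEK293 membranes, read by filter-based scintillation counting after 1 h. Screen at 25 uM in duplicate; chemicals passing threshold were retested in concentration-response up to 50 uM.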
# [3] = target: rat Glutamate, NMDA Agonist Site (GluNMDA), Grin1 (gene 24408) (UniProt P35439); test: NVS_LGIC_rGluNMDA_Agonist: NovaScreen (NVS) Ligand-Gated Ion Channel Assay for rat Glutamate, NMDA Agonist Site (GluNMDA) (AID 2283327)
# Method in brief: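 Rat forebrain membranes, radioligand binding in the agonist-site protocol; 1 h after dosing; filter-based scintillation counting. Single-concentration duplicate screen at 25 uM, then concentration-response up to 50 uM for actives; gain-of-signal vs DMSO.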
# [4] = target: human Peripheral-type Benzodiazepine Receptor (PBR), TSPO (gene 706) (UniProt P30536); test: NVS_MP_hPBR: NovaScreen (NVS) Membrane Protein Assay for human Peripheral-type Benzodiazepine Receptor (PBR) (AID 2283331);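 further: hits reduce radioligand binding relative to DMSO baseline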
# human Peripheral-type Benzodiazepine Receptor (PBR), TSPO (gene 706), sequence (P30536 whole entry, looked up): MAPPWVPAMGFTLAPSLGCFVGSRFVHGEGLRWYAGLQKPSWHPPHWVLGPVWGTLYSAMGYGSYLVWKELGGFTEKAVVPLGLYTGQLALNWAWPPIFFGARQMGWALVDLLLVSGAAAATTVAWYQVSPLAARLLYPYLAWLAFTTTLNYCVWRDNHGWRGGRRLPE
# Method in brief: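 Human colonic cell membranes were incubated with test chemical for 1 hour; radioligand binding was measured by filter-based scintillation counting. Primary screen ran in duplicate at 25 uM, with actives followed in concentration series; loss of signal versus DMSO baseline.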
# [5] = target: human Androgen Receptor (AR), AR (gene 367) (UniProt P10275); test: NVS_NR_hAR: NovaScreen (NVS) Nuclear Receptor Binding Assay for human Androgen Receptor (AR) (AID 2283332)
# human Androgen Receptor (AR), AR (gene 367), sequence (P10275 whole entry, looked up): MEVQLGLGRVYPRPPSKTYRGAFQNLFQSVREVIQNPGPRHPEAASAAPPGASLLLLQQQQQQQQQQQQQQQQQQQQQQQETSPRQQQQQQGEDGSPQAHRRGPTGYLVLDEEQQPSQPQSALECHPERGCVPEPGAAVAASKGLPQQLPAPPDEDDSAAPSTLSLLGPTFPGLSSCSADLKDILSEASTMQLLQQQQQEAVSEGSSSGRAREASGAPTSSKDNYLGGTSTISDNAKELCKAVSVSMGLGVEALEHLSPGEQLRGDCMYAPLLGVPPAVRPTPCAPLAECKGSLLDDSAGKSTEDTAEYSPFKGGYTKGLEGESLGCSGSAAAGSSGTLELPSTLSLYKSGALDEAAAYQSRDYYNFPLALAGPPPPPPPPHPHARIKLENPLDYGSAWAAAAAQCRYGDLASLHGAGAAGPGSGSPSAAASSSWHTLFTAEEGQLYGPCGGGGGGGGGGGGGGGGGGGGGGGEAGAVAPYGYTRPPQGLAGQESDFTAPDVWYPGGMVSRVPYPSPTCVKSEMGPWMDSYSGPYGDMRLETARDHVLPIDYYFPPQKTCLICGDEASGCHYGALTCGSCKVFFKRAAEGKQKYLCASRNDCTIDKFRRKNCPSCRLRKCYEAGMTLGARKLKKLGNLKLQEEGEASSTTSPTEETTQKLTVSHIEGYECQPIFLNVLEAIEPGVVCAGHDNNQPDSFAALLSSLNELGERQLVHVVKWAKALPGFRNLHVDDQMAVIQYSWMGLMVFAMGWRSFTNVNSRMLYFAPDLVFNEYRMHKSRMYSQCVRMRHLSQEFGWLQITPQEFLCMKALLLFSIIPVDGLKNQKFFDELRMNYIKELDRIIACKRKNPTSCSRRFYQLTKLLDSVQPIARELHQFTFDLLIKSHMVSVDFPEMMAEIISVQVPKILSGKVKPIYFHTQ
# Method in brief: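 Actives from a duplicate 25 uM single-point screen went on to concentration series. Read-out after 20 h was scintillation counting of displaced radioligand in LnCAP extract, with DMSO as baseline.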
# [6] = target: rat Peripheral-type Benzodiazepine Receptor (PBR), Tspo (gene 24230) (UniProt P16257); test: NVS_MP_rPBR: NovaScreen (NVS) Membrane Protein Assay for rat Peripheral-type Benzodiazepine Receptor (PBR) (AID 2283335)
# rat Peripheral-type Benzodiazepine Receptor (PBR), Tspo (gene 24230), sequence (P16257 whole entry, looked up): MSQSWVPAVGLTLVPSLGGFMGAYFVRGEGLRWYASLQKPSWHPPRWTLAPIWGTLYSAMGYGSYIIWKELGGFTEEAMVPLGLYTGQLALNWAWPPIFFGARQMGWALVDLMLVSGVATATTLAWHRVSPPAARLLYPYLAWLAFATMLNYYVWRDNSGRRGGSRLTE
# Method in brief: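 Radioligand displacement, rat kidney membrane prep, 1 h exposure, filter-based scintillation read; DMSO baseline, loss-of-signal scored. Primary screen at 25 uM in duplicate, actives followed up in concentration series.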
# [7] = NVS_IC_rCaBTZCHL: NovaScreen (NVS) Ion Channel Assay for Calcium Channel, Type L, Benzothiazepine Site (CaBTZCHL) (AID 2283337)
# Method in brief: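 Radioligand binding to the benzothiazepine site of L-type Ca channels in rat cortical membranes (cell-free), 1.5 h after dosing; filter-based scintillation counting. Loss of signal relative to DMSO baseline; primary single-concentration screen at 25 uM, actives then run in concentration series.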
# NCBI gene 100848466 = test: NVS_NR_bPR: NovaScreen (NVS) Nuclear Receptor Binding Assay for bovine Progextron Receptor (PR) (AID 2283343);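 on AC50: actives lower bound radioligand signal below DMSO meaning displacement of the label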
# Method in brief: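 Bovine uterine membrane preparation, cell-free; radioligand competitive displacement measured by scintillation counting 18 hours after dosing. Loss of signal versus DMSO baseline indicates binding; primary HTS single concentration 25 uM in duplicate, actives followed in concentration series.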
# [8] = target: bovine Estrogen Receptor (ER), ESR1 (gene 407238) (UniProt P49884); test: NVS_NR_bER: NovaScreen (NVS) Nuclear Receptor Binding Assay for bovine Estrogen Receptor (ER) (AID 2283345);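 further: actives lower the bound radioligand count which means they displace the ER ligand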
# bovine Estrogen Receptor (ER), ESR1 (gene 407238), sequence (P49884 whole entry, looked up): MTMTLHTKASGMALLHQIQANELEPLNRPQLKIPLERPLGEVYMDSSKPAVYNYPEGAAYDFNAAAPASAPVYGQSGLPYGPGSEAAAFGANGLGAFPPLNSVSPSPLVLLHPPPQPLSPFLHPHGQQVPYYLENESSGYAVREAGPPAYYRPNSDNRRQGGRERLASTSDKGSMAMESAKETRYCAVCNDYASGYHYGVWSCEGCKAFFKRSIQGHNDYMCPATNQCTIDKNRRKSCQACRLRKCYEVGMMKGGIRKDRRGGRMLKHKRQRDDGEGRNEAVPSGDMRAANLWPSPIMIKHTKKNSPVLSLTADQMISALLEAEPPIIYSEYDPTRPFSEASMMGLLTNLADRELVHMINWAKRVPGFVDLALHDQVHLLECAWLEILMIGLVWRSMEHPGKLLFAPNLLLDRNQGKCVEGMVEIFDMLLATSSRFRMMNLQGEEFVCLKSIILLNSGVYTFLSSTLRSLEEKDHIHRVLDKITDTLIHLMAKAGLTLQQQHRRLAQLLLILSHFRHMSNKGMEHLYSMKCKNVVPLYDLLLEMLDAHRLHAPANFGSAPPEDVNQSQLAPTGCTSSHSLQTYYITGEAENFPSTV
# Method in brief: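 Cell-free radioligand binding with receptor from bovine uterine membranes, read by scintillation counting 18 h after dosing. Loss of specific binding was scored against DMSO; primary screen at 25 uM in duplicate, actives then run as concentration series.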
# [9] = target: chimpanzee Androgen Receptor (AR), AR (gene 747460) (UniProt O97775); test: NVS_NR_cAR: NovaScreen (NVS) Nuclear Receptor Binding Assay for chimpanzee Androgen Receptor (AR) (AID 2283346);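 further: radioligand displacement from AR measured by scintillation counting in a cell-free assay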
# chimpanzee Androgen Receptor (AR), AR (gene 747460), sequence (O97775 whole entry, looked up): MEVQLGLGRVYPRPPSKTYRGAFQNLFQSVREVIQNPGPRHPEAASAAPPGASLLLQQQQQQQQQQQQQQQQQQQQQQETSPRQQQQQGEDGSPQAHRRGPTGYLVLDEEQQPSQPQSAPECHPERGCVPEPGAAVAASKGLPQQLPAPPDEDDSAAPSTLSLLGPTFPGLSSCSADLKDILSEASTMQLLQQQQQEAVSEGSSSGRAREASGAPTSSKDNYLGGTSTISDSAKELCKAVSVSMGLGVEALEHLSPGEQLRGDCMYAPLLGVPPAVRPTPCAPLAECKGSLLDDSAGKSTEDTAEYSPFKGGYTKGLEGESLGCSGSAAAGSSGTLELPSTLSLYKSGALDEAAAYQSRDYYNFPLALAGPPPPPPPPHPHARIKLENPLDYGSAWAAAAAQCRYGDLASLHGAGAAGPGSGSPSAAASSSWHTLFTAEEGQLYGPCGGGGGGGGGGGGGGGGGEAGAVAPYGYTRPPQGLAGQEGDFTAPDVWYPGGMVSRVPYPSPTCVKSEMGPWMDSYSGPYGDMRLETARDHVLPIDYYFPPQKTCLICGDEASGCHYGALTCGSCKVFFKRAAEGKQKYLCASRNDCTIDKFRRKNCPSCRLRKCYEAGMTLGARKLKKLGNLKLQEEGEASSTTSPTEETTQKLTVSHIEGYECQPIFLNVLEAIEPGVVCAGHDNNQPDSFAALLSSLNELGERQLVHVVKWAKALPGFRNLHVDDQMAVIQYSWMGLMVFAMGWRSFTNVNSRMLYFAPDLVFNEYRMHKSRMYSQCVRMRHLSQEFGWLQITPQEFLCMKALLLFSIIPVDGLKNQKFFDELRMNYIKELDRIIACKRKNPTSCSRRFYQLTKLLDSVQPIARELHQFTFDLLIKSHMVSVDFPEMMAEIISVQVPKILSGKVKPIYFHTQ
# Method in brief: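 Cell-free radioligand displacement using receptor protein extracted from Sf9/Sf21 cells; bound radioligand measured by scintillation counting 72 hours after chemical dosing. Loss of signal versus DMSO baseline indicates binding; primary screen single-concentration in duplicate at 25 uM, actives followed in concentration series.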
# [10] = target: rat Thyrotropin Releasing Hormone Receptor (TRH), Trhr (gene 25570) (UniProt Q01717); test: NVS_GPCR_rTRH: NovaScreen (NVS) G Protein-Coupled Receptor Assay for rat Thyrotropin Releasing Hormone Receptor (TRH) (AID 2283329);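 further: hit means lower bound tracer signal versus DMSO baseline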
# rat Thyrotropin Releasing Hormone Receptor (TRH), Trhr (gene 25570), sequence (Q01717 whole entry, looked up): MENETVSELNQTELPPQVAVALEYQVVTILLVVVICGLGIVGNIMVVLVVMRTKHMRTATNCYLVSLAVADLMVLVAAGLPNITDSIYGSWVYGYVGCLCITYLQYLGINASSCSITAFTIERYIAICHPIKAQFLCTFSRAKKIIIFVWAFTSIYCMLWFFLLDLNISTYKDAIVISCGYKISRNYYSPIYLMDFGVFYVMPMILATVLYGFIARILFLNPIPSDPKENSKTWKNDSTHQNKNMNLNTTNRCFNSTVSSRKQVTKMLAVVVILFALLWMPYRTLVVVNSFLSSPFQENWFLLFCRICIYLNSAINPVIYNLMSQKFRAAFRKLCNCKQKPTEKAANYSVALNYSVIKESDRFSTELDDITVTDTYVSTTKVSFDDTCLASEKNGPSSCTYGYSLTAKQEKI
# Method in brief: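 Cell-free radioligand binding on rat forebrain membranes; bound tracer measured by filter-based scintillation counting 4 hours after dosing. Loss of signal versus DMSO baseline indicates displacement; primary screen at 25 uM in duplicate, actives then run in concentration series.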
# [11] = target: Small conductance calcium-activated potassium channel protein 1 (Rattus norvegicus) (UniProt P70606); test: NVS_IC_rKCaCh: NovaScreen (NVS) Ion Channel Assay for rat Potassium Channel, Ca2+ Act., VI (KCaCh) (AID 2283336)
# Small conductance calcium-activated potassium channel protein 1 (Rattus norvegicus), sequence (P70606 whole entry, looked up): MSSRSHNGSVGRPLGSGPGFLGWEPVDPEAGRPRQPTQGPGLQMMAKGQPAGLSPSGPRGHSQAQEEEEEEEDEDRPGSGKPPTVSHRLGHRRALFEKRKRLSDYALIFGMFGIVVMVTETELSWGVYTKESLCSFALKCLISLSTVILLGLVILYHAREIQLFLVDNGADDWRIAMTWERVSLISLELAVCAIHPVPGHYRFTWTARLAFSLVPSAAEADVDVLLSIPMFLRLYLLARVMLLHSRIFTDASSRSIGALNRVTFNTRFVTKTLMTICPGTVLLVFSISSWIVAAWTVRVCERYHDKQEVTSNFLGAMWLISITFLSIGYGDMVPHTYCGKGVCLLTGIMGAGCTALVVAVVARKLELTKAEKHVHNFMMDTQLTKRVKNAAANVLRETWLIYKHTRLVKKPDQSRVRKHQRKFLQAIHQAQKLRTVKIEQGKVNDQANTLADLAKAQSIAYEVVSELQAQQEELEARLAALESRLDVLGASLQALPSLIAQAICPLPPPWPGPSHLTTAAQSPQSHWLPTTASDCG
# Method in brief: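 Radioligand binding to rat forebrain membranes, cell-free, read 1 hour after dosing by filter-based scintillation counting. Compounds first run in duplicate at 25 uM, actives then in concentration series; loss of signal vs DMSO indicates displacement.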
# [12] = system: guinea pig Histamine Receptor (H2), gene 100729734; test: NVS_GPCR_gH2: NovaScreen (NVS) G Protein-Coupled Receptor Assay for guinea pig Histamine Receptor (H2) (AID 2283342)
# Method in brief: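 Radioligand displacement on guinea pig striatal membranes, 1 h after dosing, filter-based scintillation counting; loss of signal versus DMSO. Single-point screen at 25 uM in duplicate, then concentration-response up to 50 uM.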
# [13] = target: bovine Gamma-Aminobutyric Acid Type A Receptor Agonist (GABAR Agonist), GABRA1 (gene 780973) (UniProt P08219); test: NVS_LGIC_bGABAR_Agonist: NovaScreen (NVS) Ligand-Gated Ion Channel Assay for bovine Gamma-Aminobutyric Acid Type A Receptor Agonist (GABAR Agonist) (AID 2283338)
# bovine Gamma-Aminobutyric Acid Type A Receptor Agonist (GABAR Agonist), GABRA1 (gene 780973), sequence (P08219 whole entry, looked up): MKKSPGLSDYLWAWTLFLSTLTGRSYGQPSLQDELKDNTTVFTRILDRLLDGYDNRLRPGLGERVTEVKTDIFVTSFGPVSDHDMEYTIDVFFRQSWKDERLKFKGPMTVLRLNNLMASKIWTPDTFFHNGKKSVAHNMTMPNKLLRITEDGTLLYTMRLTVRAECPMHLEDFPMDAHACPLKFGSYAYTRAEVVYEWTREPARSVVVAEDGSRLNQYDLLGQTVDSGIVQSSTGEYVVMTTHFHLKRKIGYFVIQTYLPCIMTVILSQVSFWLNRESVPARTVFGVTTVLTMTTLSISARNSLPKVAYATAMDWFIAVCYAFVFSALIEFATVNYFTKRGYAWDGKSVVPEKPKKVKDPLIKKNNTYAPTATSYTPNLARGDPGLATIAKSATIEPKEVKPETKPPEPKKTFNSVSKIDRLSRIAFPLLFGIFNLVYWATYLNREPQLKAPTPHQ
# Method in brief: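 Radioligand binding to bovine cerebellar membranes in agonist format, read by filter-based scintillation counting after 1 h. Primary screen in duplicate at 25 uM, with actives followed in concentration series. Gain of signal versus DMSO.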
# [14] = target: Voltage-gated inwardly rectifying potassium channel KCNH2 (Homo sapiens) (UniProt Q12809); test: NVS_IC_hKhERGCh: NovaScreen (NVS) Ion Channel Assay for human Potassium Channel ERG (KhERGCh) (AID 2283333)
# Method in brief: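 Cell-free radioligand competition binding on hERG protein extracted from CHO cells, read by filter-based scintillation counting 0.75 h after dosing. Primary screen at 25 uM in duplicate, actives followed in concentration series. Signal loss fitted versus DMSO.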
smiles,measurement,setting,value
CC(C)(c1ccc(O)cc1)c1ccc(O)cc1,AC50,[1],25.4 µM (active)
same,outcome,[1],inactive
same,outcome,[2],inactive
same,AC50,[3],19.7 µM (active) and 25.4 µM (active) and 15 µM (active)
same,outcome,[4],inactive
same,AC50,[5],9.86 µM (active) [middle of 4 runs]
same,outcome,[5],inactive
same,AC50,[6],6.73 µM (active) and 25 µM (active)
same,outcome,[6],inactive
same,outcome,[7],inactive
same,AC50,NCBI gene 100848466,10.3 µM (active) and 19.7 µM (active) and 14.7 µM (active)
same,outcome,[8],inactive
same,AC50,[9],16.5 µM (active) and 17.8 µM (active) and 25.4 µM (active)
OB(O)O,outcome,[1],inactive
COC(=O)c1ccccc1S(=O)(=O)NC(=O)Nc1nc(OC(F)F)cc(OC(F)F)n1,outcome,[10],inactive
C[C@]12CC[C@@H]3c4ccc(O)cc4C[C@@H](CCCCCCCCCS(=O)CCCC(F)(F)C(F)(F)F)[C@H]3[C@@H]1CC[C@@H]2O (stereo partly drawn),outcome,[10],inactive
same,outcome,[4],inactive
same,outcome,[5],inactive
same,outcome,[11],inactive
same,AC50,[7],1.45 µM (active)
same,outcome,[12],inactive
same,outcome,NCBI gene 100848466,inactive
same,outcome,[8],inactive
same,AC50,[9],15.5 µM (active)
same,outcome,[9],inactive
CCCCCCC(C)OC(=O)COc1nc(F)c(Cl)c(N)c1Cl (stereo not drawn),outcome,[4],inactive
same,AC50,[6],3.75 µM (active)
COc1nc(C)nc(NC(=O)NS(=O)(=O)c2ccccc2OCCCl)n1,outcome,[4],inactive
same,AC50,[6],21.8 µM (active) and 9.77 µM (active)
same,outcome,[13],inactive
CCCCOCCOCCOCc1cc2c(cc1CCC)OCO2,AC50,[4],26.9 µM (active)
same,AC50,[6],12.3 µM (active)
same,outcome,NCBI gene 100848466,inactive
CCN(CC)C(=O)c1cccc(C)c1,AC50,[4],20.1 µM (active)
same,AC50,[6],8.73 µM (active)
Cc1nn(C)c(Oc2ccccc2)c1C=NOCc1ccc(C(=O)OC(C)(C)C)cc1,outcome,[14],inactive
same,AC50,NCBI gene 100848466,11000 nM (active)
same,outcome,[8],inactive
N#CSCSc1nc2ccccc2s1,AC50,[6],11.1 µM (active) and 9.24 µM (active)
same,outcome,NCBI gene 100848466,inactive
CC(=O)[C@H]1CC[C@H]2[C@@H]3CCC4=CC(=O)CC[C@]4(C)[C@H]3CC[C@]12C,AC50,[4],1.75 µM (active) and 1.51 µM (active) and 4.64 µM (active)
same,outcome,[11],inactive
same,AC50,NCBI gene 100848466,2.29 nM (active)
same,AC50,[8],12.4 µM (active)
same,outcome,[8],inactive
COCCO,outcome,[8],inactive
CCOC(=O)c1ccc(O)cc1,outcome,[8],inactive
same,outcome,[9],inactive
COC(=O)c1ccccc1C(=O)O,outcome,[4],inactive
same,outcome,[12],inactive
CCOC(=O)COc1cc(-n2ncc(C(F)(F)F)c(C)c2=O)c(F)cc1Cl,AC50,[6],0.806 µM (active)
same,outcome,[8],inactive
C#C[C@]1(O)CC[C@H]2[C@@H]3CCC4=CC(=O)CC[C@@H]4[C@H]3CC[C@@]21CC,AC50,NCBI gene 100848466,4.53 nM (active)
same,AC50,[8],6.85 µM (active)
same,outcome,[8],inactive
same,AC50,[9],2.29 nM (active) and 5.63 nM (active)
CCNc1nc(N)nc(Cl)n1,outcome,[4],inactive
same,outcome,[6],inactive
same,outcome,NCBI gene 100848466,inactive
CC(C)CCCCCCc1ccc(O)cc1,outcome,[4],inactive
same,outcome,NCBI gene 100848466,inactive
same,AC50,[8],16.7 µM (active) [middle of 4 runs]
CCCCOC(=O)C(C)Oc1ccc(Oc2ccc(C(F)(F)F)cn2)cc1 (stereo not drawn),outcome,[8],inactive
C[C@]12C[C@H](O)[C@H]3[C@@H](CCC4=CC(=O)CC[C@@]43C)[C@@H]1CC[C@@H]2C(=O)CO,AC50,NCBI gene 100848466,875 nM (active)
same,outcome,[8],inactive
same,AC50,[9],4.56 µM (active)
CCCCOC(=O)[C@@H](C)Oc1ccc(Oc2ccc(C(F)(F)F)cn2)cc1,outcome,[4],inactive
same,outcome,[6],inactive
COc1c(Cl)ccc(Cl)c1C(=O)O,outcome,[8],inactive
C#CCOC(=O)[C@@H](C)Oc1ccc(Oc2ncc(Cl)cc2F)cc1,outcome,[6],inactive
N[C@@H](Cc1cc(I)c(Oc2ccc(O)c(I)c2)c(I)c1)C(=O)O,AC50,[6],9.05 µM (active) and 6.01 µM (active) and 8.66 µM (active)
same,outcome,[8],inactive
same,outcome,[9],inactive
CN(C)C(=O)Nc1ccc(Cl)c(Cl)c1,AC50,[4],19.9 µM (active)
same,AC50,[6],8.92 µM (active)
same,AC50,[9],25 µM (active)
CSC(=O)c1cccc2nnsc12,outcome,[5],inactive
same,AC50,[9],1.02 µM (active)
